The Inhibition is the share of the control response that was lost under treatment. Lower therefore signals a response near the control.

For the assay, the system named is Plasmodium falciparum. Put plainly: GSK_TCMDC: Inhibition of Plasmodium falciparum 3D7 in whole red blood cells, using parasite LDH activity as an index of growth. Test compounds present at 2uM. The class given is functional.
`Cc1cc(Nc2nc(Nc3cccc(Cl)c3)nc3ccccc23)n[nH]1` yielded an Inhibition of 100%.

For `CCC(O)c1ccc(Br)cc1NC(=O)c1cccc(Cl)c1` (stereo not given), the Inhibition worked out at 80%.

In the case of `COc1ccc(OC(C)CNC(=O)c2cc([N+](=O)[O-])ccc2-c2ccc(OC)cc2)cc1` (stereo not given), the Inhibition is recorded as 92%.

`CCCNC(=O)c1cncc(-c2ccc(CNCCCc3ccccc3)cc2)c1.O=C(O)C(F)(F)F` displayed an Inhibition of 100%.

Consider `CCCCCn1c(Sc2ccc(C#N)c([N+](=O)[O-])c2)nnc1-c1ccccc1`, for which the Inhibition was found to be 93%.

On to `Cc1ccc(F)cc1S(=O)(=O)Nc1ccc(CCN2CCC(N3CCCCC3)CC2)cc1`, for which the Inhibition came out at 99%.

`CS(=O)(=O)c1ccc(CCNCc2ccc(-c3ccc(CN(C(=O)C4CCCC4)C4CCN(Cc5ccccc5)CC4)cc3)nc2)cc1.O=C(O)C(F)(F)F` gave an Inhibition of 91%.

In turn, `O=C(c1cc(OC(F)(F)F)ccc1O)N1CCN(c2ccccc2)CC1` returned an Inhibition of 88%.

Compound `Cl.O=C(/C=C/c1ccc(F)cc1)NC1CCC(CCN2CCCN(c3ccc(C(F)(F)F)cn3)CC2)CC1` (stereo not given) returned an Inhibition of 97%.

Consider `CCCNCc1ccc(-c2ccc(CN(CCOC)C(=O)[C@H]3CCCO3)cc2)nc1.O=C(O)C(F)(F)F`, for which the Inhibition is recorded as 98%.

With `CCCc1cc(Cc2cnc(N)nc2N)cc2c1OC(C)C2C.Cl` (stereo not given), the Inhibition worked out at 98%.

`O=C(/C=C/c1ccc(Cl)c(Cl)c1)NCCCCCN1CCC(C(=O)Nc2ccc(Cl)cc2)CC1` came in with an Inhibition of 100%.

`NC1=NC(c2ccccc2)(c2ccccc2)C(=O)N1CCOc1ccccc1` gave an Inhibition of 90%.

In the case of `CCN(CC)CCN(Cc1ccc(-c2ccc(C(F)(F)F)cc2)cc1)C(=O)Cn1c(CCc2cccc(F)c2F)nc(=O)c2ccc(C(F)(F)F)cc21.O=C(O)C(O)C(O)C(=O)O`, the Inhibition was 99%.

For the compound `CC(C)=CCc1c(-c2ccc(O)cc2O)oc2c3c(cc(O)c2c1=O)OC(C)(C)C=C3` [MORUSIN], the Inhibition was found to be 89%.

In turn, `CCNc1cc(C(=O)N[C@@H](Cc2ccccc2)[C@H](O)CNCc2cc(OC)cc(OC)c2)cc(N2CCCS2(=O)=O)c1.Cl` returned an Inhibition of 99%.

Consider `O=C(Nc1ccc(Br)cc1)N(CCN1CCOCC1)CC(O)COCc1ccc(Cl)c(Cl)c1.O=C(O)C(F)(F)F` (stereo not given), for which the Inhibition stood at 94%.

Compound `CCN1CCN(CC(O)CNC(=O)Nc2ccc(Cl)cc2)CC1.O=C(O)C(F)(F)F` (stereo not given) showed an Inhibition of 100%.

`COc1ccc2c(=NN=Cc3ccncc3)cc(C)[nH]c2c1` showed an Inhibition of 99%.

In the case of `CCOc1ccc(-c2n[nH]c(C(F)(F)F)c2-c2ccccc2OC)c(O)c1`, the Inhibition is 86%.

As to `CN(C)CCOc1ccc(-c2cc(-c3ccnc(N)n3)c(-c3ccc(Cl)c(O)c3)o2)cc1`, the Inhibition amounted to 100%.

The compound `O=C1C(c2ccccc2)=C(Nc2ccc(OC(F)(F)F)cc2)c2ccccc21` displayed an Inhibition of 96%.

Compound `O=C(Nc1ccc(F)cc1F)NC1CCN(c2ccnc3cc(Cl)ccc23)C1.O=C(O)C(F)(F)F` (stereo not given) had an Inhibition of 100%.

Consider `CC(=O)Oc1c(C2CCN(CCCCNC(=O)c3ccc(NC(=O)c4ccc(Cl)cc4)cc3)CC2)ccc2c1CCCC2`, for which the Inhibition worked out at 100%.

For the compound `N#Cc1ccc(-c2ccc(C(=O)NCCCCN3CCC(c4ccncc4)CC3)cc2)cc1`, the Inhibition is reported as 94%.

Regarding `CCCCCCCN1CCC(CCNc2ccnc3ccc(OC)cc23)CC1`, the Inhibition worked out at 84%.

`CNc1ccc(CNCc2ccc(-c3ccc(-c4nc5cc(F)ccc5[nH]4)cc3)cc2)cc1.O=C(O)C(F)(F)F` had an Inhibition of 100%.

Turning to `CC(C)CCN1CCCN(Cc2ccc(C(=O)Nc3ccc(Cl)cc3)cc2)CC1.O=C(O)C(F)(F)F`, the Inhibition was 94%.

On to `O=C(Nc1ccc2c(c1)CCC2)N[C@H]1CCN(CCCCCNC(=O)C2CC2c2ccc(Cl)c(Cl)c2)C1` (stereo not given in full), for which the Inhibition amounted to 86%.

For `N#Cc1cccc(C(=O)Nc2ccc(-c3cccc(CN4CCCC4)c3)cc2)c1.O=C(O)C(F)(F)F`, the Inhibition is 100%.

`CNCCNCc1ccc(-c2cccc(-c3nc4cc(F)ccc4[nH]3)c2)cc1.O=C(O)C(F)(F)F` showed an Inhibition of 93%.

The compound `COCCN1CCC(CN(C)CC(C)(C)c2nc(-c3ccc(Cl)c(O)c3)c(-c3ccncc3)[nH]2)CC1.Cl` returned an Inhibition of 94%.

With `O=C(O)C(F)(F)F.O=S(=O)(Nc1ccc(-c2ccc(CN3CCCC3)cc2)cc1)c1cccc2cccnc12`, the Inhibition turned out to be 91%.

As for `CCN(CC)CCN(Cc1ccc(-c2ccc(Cl)cc2)cc1)C(=O)Cn1c(CCc2cccc(F)c2F)nc(=O)c2ccccc21.O=C(O)C(O)C(O)C(=O)O`, the Inhibition was found to be 100%.

Consider `Cc1cc(OCCCN2CCCCC2)ccc1NC(=O)COc1ccc(Cl)cc1C(=O)c1cc(C#N)cc(C(F)(F)F)c1`, for which the Inhibition is 87%.

`CC1=C(C(=O)Nc2cc3cn[nH]c3cc2F)C(c2cccc(NS(C)(=O)=O)c2)CC(=O)N1` (stereo not given): the Inhibition stood at 96%.

`COc1ccc2ncc(F)c(NC(=O)C3CCC(NCc4cc5c(F)cccc5[nH]4)CC3)c2n1.Cl` (stereo not given) came in with an Inhibition of 91%.

For `O=CO.c1ccc(-c2ccc(CNCCCNc3nc4ccccc4[nH]3)cc2)cc1`, the Inhibition is listed as 95%.

On to `CN(CCCCCNC(=O)/C=C/c1ccc(Cl)c(Cl)c1)CCCCc1c[nH]c2ccccc12`, for which the Inhibition turned out to be 90%.

As for `CC(C)(C)NC(=O)c1ccc(Oc2ccc(OC(F)(F)F)cc2)c(NC(=O)C(C)(C)C)c1`, the Inhibition worked out at 89%.

(Values after ChEMBL document CHEMBL1157539, “Thousands of chemical starting points for antimalarial lead identification” (Nature, 2010).)
